Results on six compounds are retold here after PubChem BioAssay (NCI).

About 83,000 compounds went through this panel and 20% of them were active in at least one assay; those are over-represented in the sample as a whole.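 Each cell line was grown in a 96-well plate and treated with one concentration of compound for 48 hours. Values below 10 were considered active.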 Unmarked numbers belong to inactive results. Calls of active or inactive are those of the source.

Test systems include SR leukemia; RPMI-8226 leukemia; OVCAR-8 ovarian; OVCAR-5 ovarian; OVCAR-4 ovarian; SK-OV-3 ovarian; IGROV1 ovarian; OVCAR-3 ovarian; HS 578T breast; NCI/ADR-RES ovarian; T-47D breast; BT-549 breast; MDA-MB-435 melanoma; SW-620 colon; MCF7 breast; HCT-116 colon; HCC-2998 colon; KM12 colon; MDA-MB-468 breast.
Common to all, as to assay: NCI-60 one-dose screen, 48 h (100 = growth as untreated, 0 = no growth, -100 = all killed)
Settings in all cases: 10 µM unless noted

For the compound `S=C(NCCc1ccccc1)Nc1ccc(OCc2nc3ccc(Cl)cc3[nH]2)cc1`, the growth with SR leukemia was -7.42% (active); in the assay on RPMI-8226 leukemia, 7.74% (active); in the assay with OVCAR-8 ovarian it was 39.7%; in the assay on OVCAR-5 ovarian it was 30.5%; in the assay on OVCAR-4 ovarian it was 32.1%; in the assay on SK-OV-3 ovarian it was 77.2%. For the same compound, the growth with IGROV1 ovarian was 31.4%; in the assay with OVCAR-3 ovarian, 34.9%; in the assay with HS 578T breast, 38.4%; with NCI/ADR-RES ovarian, 11.7%; in the assay on T-47D breast it was 34.9%; in the assay on BT-549 breast, 45.9%. Moreover, the growth was 36.6% in the assay on MDA-MB-435 melanoma; 37% with SW-620 colon; 7.94% (active) in the assay on MCF7 breast; 18.9% in the assay with HCT-116 colon; 3.57% (active) with HCC-2998 colon; 18.6% in the assay on KM12 colon. For the same compound, the growth in the assay on MDA-MB-468 breast is 21.7%.

Consider `O=Cc1cncc(-c2ccc3ncnc(N4CCc5cc(F)c(Cl)cc54)c3c2)c1`, for which the growth in the assay with SR leukemia is -4.69% (active); in the assay on RPMI-8226 leukemia, 15.4%; in the assay on OVCAR-8 ovarian, 39.8%; with OVCAR-5 ovarian, 27.6%; in the assay with OVCAR-4 ovarian it was 43.4%; with SK-OV-3 ovarian, 4.6% (active). Besides, the growth in the assay on IGROV1 ovarian was -41.2% (active); with OVCAR-3 ovarian it was 25.2%; with HS 578T breast it was -17.9% (active); with NCI/ADR-RES ovarian, 34.8%; in the assay with T-47D breast it was 23.7%; with BT-549 breast, -7.41% (active). Besides, the growth in the assay with MDA-MB-435 melanoma was 46.2%; in the assay with SW-620 colon, 23.4%; in the assay with MCF7 breast it was 1.77% (active); in the assay with HCT-116 colon, 33.7%; in the assay on HCC-2998 colon, 64%; in the assay on KM12 colon it was 81.8%. Moreover, the growth in the assay with MDA-MB-468 breast is -52.4% (active).

`COc1ccc(NC(=O)Cn2c(/C=C/c3cccc(OC)c3)nc3ccccc3c2=O)cc1`: the growth is 77.6% in the assay with SR leukemia; 41.1% in the assay with RPMI-8226 leukemia; 10.4% with OVCAR-8 ovarian; 40% in the assay on OVCAR-5 ovarian; -30.1% (active) with OVCAR-4 ovarian; 44.8% in the assay on SK-OV-3 ovarian. The growth was 37.7% with IGROV1 ovarian; 28.5% in the assay on OVCAR-3 ovarian; 9.48% (active) in the assay on HS 578T breast; 35.4% in the assay on NCI/ADR-RES ovarian; -15% (active) in the assay with T-47D breast; 73.8% with BT-549 breast. Moreover, the growth with MDA-MB-435 melanoma was 59.1%; in the assay with SW-620 colon, 41.2%; in the assay with MCF7 breast, 30.4%; in the assay on HCT-116 colon, 13.9%; with HCC-2998 colon it was 92.5%; in the assay on KM12 colon it was 82.5%. Also, the growth with MDA-MB-468 breast was 71.4%.

Consider `COc1cc(CNC(=O)[C@]23CCC(C)(C)CC2C2=CCC4[C@@]5(C)CCC(OC(C)=O)C(C)(C)C5CC[C@@]4(C)[C@]2(C)CC3)ccc1OCc1cn(-c2ccc(Cl)cc2Cl)nn1` (some centres undefined), for which the growth in the assay on SR leukemia is 103%; in the assay with RPMI-8226 leukemia, 89.9%; in the assay on OVCAR-8 ovarian, 102%; in the assay on OVCAR-5 ovarian it was 102%; with OVCAR-4 ovarian, 102%; with SK-OV-3 ovarian, 112%. Moreover, the growth with IGROV1 ovarian was 92.8%; in the assay on OVCAR-3 ovarian, 112%; in the assay with HS 578T breast, 100%; in the assay with NCI/ADR-RES ovarian, 120%; with T-47D breast, 85.1%; in the assay with BT-549 breast, 118%. Also, the growth is 105% in the assay on MDA-MB-435 melanoma; 106% with SW-620 colon; 86.5% in the assay with MCF7 breast; 98.2% in the assay with HCT-116 colon; 122% in the assay with HCC-2998 colon; 101% in the assay on KM12 colon. Further, the growth in the assay on MDA-MB-468 breast is 112%.

`O=S(=O)(c1nc(-c2ccc(Br)cc2)oc1-c1ccc(Cl)cc1)N1CCCC(O)C1` (centres undefined): the growth in the assay with SR leukemia was 37.2%; in the assay on RPMI-8226 leukemia, 29.7%; with OVCAR-8 ovarian, 68.4%; in the assay on OVCAR-5 ovarian, 87.8%; in the assay with OVCAR-4 ovarian it was 43%; in the assay on SK-OV-3 ovarian, 101%. Further, the growth in the assay with IGROV1 ovarian is 87.8%; in the assay with OVCAR-3 ovarian it was 63.1%; with HS 578T breast it was 82.1%; in the assay on NCI/ADR-RES ovarian, 31.3%; in the assay on T-47D breast, 28.8%; in the assay on BT-549 breast it was 76.1%. The growth with MDA-MB-435 melanoma is 60%; in the assay with SW-620 colon it was 57%; in the assay on MCF7 breast, 41.5%; in the assay with HCT-116 colon, 42.5%; in the assay with HCC-2998 colon it was 33.8%; with KM12 colon, 39%. Further, the growth with MDA-MB-468 breast is 45.6%.

In the case of `Cc1cnc2ccc(Oc3ccccc3-c3ccccc3)nn12`, the growth was 89.3% with SR leukemia; 106% with RPMI-8226 leukemia; 103% in the assay with OVCAR-8 ovarian; 111% with OVCAR-5 ovarian; 112% in the assay on OVCAR-4 ovarian; 178% in the assay with SK-OV-3 ovarian. The growth in the assay on IGROV1 ovarian is 105%; in the assay on OVCAR-3 ovarian, 120%; with HS 578T breast, 120%; with NCI/ADR-RES ovarian it was 104%; in the assay with T-47D breast it was 110%; in the assay on BT-549 breast it was 107%. The growth is 110% in the assay with MDA-MB-435 melanoma; 124% in the assay with SW-620 colon; 93% in the assay with MCF7 breast; 101% with HCT-116 colon; 113% with HCC-2998 colon; 107% in the assay on KM12 colon. The growth with MDA-MB-468 breast was 108%.
